Experimental data as given in PubChem BioAssay (NCI).
About 83,000 compounds went through this panel and 20% of them were active in at least one assay; those are over-represented in the sample as a whole.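 Assay: single dose, 48 h. Readout: percent growth (0 = no net growth; negative = cell death). Active: <10.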 Active and inactive are the calls of the source.

What was measured:
Assay in all cases: NCI-60 one-dose screen, 48 h (100 = growth as untreated, 0 = no growth, -100 = all killed)
Conditions in all cases: 10 µM
[1] = test system: NCI-H23 lung
[2] = test system: NCI-H226 lung
[3] = test system: NCI-H322M lung
[4] = test system: HOP-62 NSCLC
[5] = test system: NCI-H460 lung
[6] = test system: NCI-H522 lung
[7] = test system: A549/ATCC NSCLC
[8] = test system: 786-0 renal
[9] = test system: COLO 205 colon
[10] = test system: DU-145 prostate
[11] = test system: K-562 leukemia
[12] = test system: MALME-3M melanoma
[13] = test system: MDA-MB-231 breast
[14] = test system: RXF 393 renal
[15] = test system: SF-268 CNS
[16] = test system: SF-295 CNS
[17] = test system: SF-539 CNS
[18] = test system: UACC-257 melanoma
[19] = test system: M14 melanoma
[20] = test system: HCT-15 colon

Measured: growth

C#Cc1ccc(-n2c(/C=C/c3ccc(Cl)c(F)c3)nc3ncccc3c2=O)cc1
inactive: [1] 18.3%
active: [2] -74.5% | [3] -25% | [4] -57.6% | [5] -25.8% | [6] -66.7% | [7] -8.32% | [8] 7.88% | [9] -90.2% | [10] 3.49% | [11] -8.5% | [12] -60.4% | [13] -29.8% | [14] -76.2% | [15] -61.9% | [16] -60.1% | [17] 1.03% | [18] -65.1% | [19] -9.7%

Cc1cn(C2CCCCO2)c(=O)nc1NO (stereo unspecified)
inactive: [1] 93.4% | [2] 115% | [3] 110% | [4] 110% | [5] 107% | [6] 104% | [7] 104% | [8] 103% | [9] 120% | [10] 113% | [11] 101% | [12] 137% | [13] 106% | [14] 119% | [15] 103% | [16] 106% | [17] 96.1% | [18] 106% | [19] 113%

O=C(c1ccc(Cl)cc1Cl)N1CCOCC1
inactive: [1] 97.3% | [2] 96.8% | [3] 101% | [4] 97% | [5] 104% | [6] 103% | [7] 98.4% | [8] 97.4% | [9] 111% | [10] 109% | [11] 89.1% | [12] 112% | [13] 98.5% | [14] 116% | [15] 98.1% | [16] 140% | [17] 96.9% | [18] 96.6% | [19] 103%

NC(=S)N=Nc1c(O)c2ccccc2c2ccccc12
active: [1] 6.64% | [10] -8.94% | [18] -61.3% | [19] -68.6%
inactive: [2] 94.2% | [3] 82.3% | [4] 29.8% | [5] 51.9% | [6] 44.8% | [7] 23.7% | [8] 101% | [9] 92.3% | [11] 42.2% | [12] 60.5% | [13] 76.7% | [14] 99.4% | [15] 56.7% | [16] 82.7% | [17] 16.1% | [20] 23.3%

CCOC(=O)CCC(NC(=O)c1ccc(N)cc1)C(=O)OCC (stereo unspecified)
inactive: [1] 99.1% | [2] 103% | [3] 108% | [4] 96% | [5] 118% | [6] 80.5% | [7] 99.4% | [8] 110% | [9] 105% | [10] 112% | [11] 112% | [12] 88.2% | [13] 126% | [14] 129% | [15] 99.7% | [16] 136% | [17] 97.6% | [18] 101% | [19] 91.3% | [20] 98.7%

COc1cc(-c2cc(-c3cc4c([nH]c5ccccc54)c(-c4cc(OC)c(OC)c(OC)c4)n3)cc(-c3ccccc3)n2)cc(OC)c1OC
inactive: [1] 69.1% | [2] 77% | [3] 95% | [4] 78% | [5] 64.8% | [6] 43.4% | [7] 42.8% | [8] 79.6% | [9] 84.8% | [10] 97.5% | [11] 16.7% | [12] 58.3% | [13] 45.6% | [14] 72.6% | [15] 78.7% | [16] 26.8% | [17] 66% | [18] 89% | [19] 50.9%

N#Cc1ncc(-c2ccc(C(F)(F)F)cc2)c(NCc2cc(C(F)(F)F)cc(C(F)(F)F)c2)n1
inactive: [1] 10.6% | [2] 43.8% | [3] 70.2% | [4] 39.2% | [6] 12.2% | [7] 29.2% | [8] 40.3% | [10] 28.2% | [11] 16.1% | [12] 10.1% | [13] 39.4% | [14] 35.8% | [15] 56.8% | [17] 66.4% | [18] 28.7% | [19] 40%
active: [5] 2.11% | [9] -24.1% | [16] 4.36% | [20] 7.65%

O=C(c1cccs1)c1ccccc1Cc1ccccc1
inactive: [1] 102% | [2] 92.3% | [3] 83.6% | [4] 96.6% | [5] 107% | [6] 100% | [7] 89.1% | [8] 108% | [9] 116% | [10] 128% | [11] 98.2% | [12] 110% | [13] 88.6% | [14] 99.5% | [15] 115% | [16] 98.3% | [17] 112% | [18] 92.8% | [19] 118% | [20] 103%
